We go through 7 compounds from PubChem BioAssay (Tox21).

“And” between values parts separate entries of the source, which are not always exact repeats. Equal values may be shown once. Inconclusive results are not listed. Some structures have more than one record in an assay (separate samples or runs), and their calls can disagree. The source made the active and inactive calls. Unless noted, calls come from the whole dose curve.

Assay [1] is described as follows: Nuclear factor erythroid 2-related factor 2/antioxidant responsive element (Nrf2/ARE) small molecule agonists: qHTS cell viability counter screen in human keratinocytes (AID 1919968; active = well fitted curve in the direction sought with a large enough effect in the repeat runs; an effect the other way counts as inactive or inconclusive; note: nearly all actives have a fitted effect of over 55% in size; note: potency is the fitted concentration of half-maximal effect). The gist of the method: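 Parallel cytotoxicity read: KeratinoSens HaCaT cells, compound treatment 23 h, viability by CellTiter-Fluor fluorescence 1 h post-reagent.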
On the technique in general: Quantitative high-throughput screening tests each substance at several concentrations.

The nature of assay [2]: Nuclear factor erythroid 2-related factor 2/antioxidant responsive element (Nrf2/ARE) small molecule agonists: luciferase reporter gene qHTS assay in human keratinocytes (AID 1919969). Note: nearly all actives have a fitted effect of over 35% in size. Note: potency is the fitted concentration of half-maximal effect.
In assay [3] the target is Gonadotropin-releasing hormone receptor (Homo sapiens) (UniProt P30968). As to the kind of experiment: Human gonadotropin-releasing hormone receptor (GnRHR) small molecule agonists, calcium flux assay in GnRHR-HEK293 cells (AID 1920063). Note: nearly all actives have a fitted effect of over 35% in size. The gist of the method:
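Calcium flux, agonist mode, human GnRHR stably integrated in HEK293; dye 1 h at 37 C before compound; Ex/Em=480/540 kinetic read, 3 min; 15 concentrations, triplicate.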

Assay [4] addresses KiSS-1 receptor (Homo sapiens) (UniProt Q969F8). Put plainly: Human kisspeptin (KISS1R) small molecule agonists, calcium flux assay in KISS1R-HEK293 cells (AID 1920064; active = well fitted curve in the direction sought with a large enough effect in the repeat runs; an effect the other way counts as inactive or inconclusive). The gist of the method: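 Triplicate 15-concentration series were applied to dye-loaded human KISS1R HEK293 cells, and agonist-evoked calcium fluorescence was captured for 3 min.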
Assay [5] can be described thus: G protein-coupled receptor (GPCR) small molecule agonists, calcium flux assay: HEK293 wild type cell line counter screen (AID 1920065). The gist of the method:
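Non-specific calcium responders were flagged by adding DMSO-dissolved compounds to dye-loaded cells and reading 480/540 nm fluorescence each second for 3 min; ATP served as positive control.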
On the technique in general: A change in cytosolic calcium serves as a functional read-out for many receptors and channels.

Assay [6] in a line: p53 small molecule agonists, cell-based qHTS assay with human liver microsomes (AID 1963577). A digest of the protocol: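 Fluorescence of the beta-lactamase reporter in p53RE-bla cells, detected with LiveBLAzer substrate (2 h, room temperature, dark), served as the read-out after 16 h compound exposure at 37 C with human liver microsomes and NADPH, each 0.5 mg/mL final.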
A short description of assay [7]: p53 small molecule agonists, cell-based qHTS assay with rat liver microsomes (AID 1963578). A digest of the protocol: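 Cells carrying a p53 response element–beta-lactamase reporter were plated and rested 5 h, then dosed with compound in DMSO plus rat liver microsomes and NADPH, each at 0.5 mg/mL final. After 16 h at 37 C, LiveBLAzer substrate was added for 2 h.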

Assay [8] in a line: p53 small molecule agonists, cell-based qHTS assay with human liver microsomes: qHTS cell viability counter screen (AID 1963579). Note: nearly all actives have a fitted effect of over 45% in size. Note: potency is the fitted concentration of half-maximal effect. The gist of the method:
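Cytotoxicity counter screen: p53RE-bla, 4,000 cells/well; 5 h settle, 37 C/5% CO2; cpd + HLM 0.5 mg/mL + NADPH 0.5 mg/mL (final); 16 h, 37 C; CellTiter-Glo, 30 min RT, luminescence.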

A short description of assay [9]: p53 small molecule agonists, cell-based qHTS assay with rat liver microsomes: qHTS cell viability counter screen (AID 1963580). Note: nearly all actives have a fitted effect of over 45% in size. Note: potency is the fitted concentration of half-maximal effect. A digest of the protocol: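 Rat liver microsome (0.5 mg/mL final) and NADPH (0.5 mg/mL final) co-incubation with compounds for 16 h at 37 C on HCT-116 p53RE-bla cells; cytotoxicity taken from intracellular ATP luminescence.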
The nature of assay [10]: p53 small molecule agonists, cell-based qHTS assay: qHTS cell viability counter screen (AID 1963581). Note: nearly all actives have a fitted effect of over 45% in size. Note: potency is the fitted concentration of half-maximal effect. A digest of the protocol: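 Multiplexed with the reporter read, a CellTiter-Glo step (30 min, room temperature) gauges ATP-based viability of HCT-116 p53RE-bla cells after 16 h compound incubation at 37 C.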
In assay [11] the target is 5-hydroxytryptamine receptor 2A (Homo sapiens) (UniProt P28223). Put plainly: 5-hydroxytryptamine receptor 2A (HTR2A) small molecule antagonists, cell-based qHTS assay (AID 1963586). Note: nearly all actives have a fitted effect of over 45% in size. Note: potency is the fitted concentration of half-maximal effect. The gist of the method: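 CHO cells stably expressing human HTR2A were plated for 18 h at 37 C, then loaded with calcium dye for 1 h. Compounds were preincubated 5 min at room temperature before DOI (4 nM solution) was added. Kinetic fluorescence was read for 3 min.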

Assay [12] has the same target. Put plainly: 5-hydroxytryptamine receptor 2A (HTR2A) small molecule agonists, cell-based qHTS assay (AID 1963587). Note: nearly all actives have a fitted effect of over 30% in size. The gist of the method:
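Kinetic calcium-flux fluorescence (2 min, 1 sec intervals) after compound addition in agonist mode. HTR2A-CHO cells were cultured 18 h, then dye-loaded 1 h at 37 C.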

Assay [13] deals with Muscarinic acetylcholine receptor M1 (Homo sapiens) (UniProt P11229). Put plainly: Cholinergic receptor muscarinic 1 (CHRM1) small molecule antagonists, cell-based qHTS assay (AID 1963588). Note: nearly all actives have a fitted effect of over 40% in size. The gist of the method: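 Compounds were tested at 15 concentrations in three independent runs. Dye-loaded CHRM1-CHO cells were exposed 5 min at room temperature before stimulation by acetylcholine added at 50nM. Intracellular calcium was read kinetically on FDSS for 3 min.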

Assay [14] has the same target. Put plainly: Cholinergic receptor muscarinic 1 (CHRM1) small molecule agonists, cell-based qHTS assay (AID 1963589). Note: nearly all actives have a fitted effect of over 35% in size. The gist of the method: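 qHTS, 15-point titration, 3 independent runs: compounds pin-transferred onto dye-loaded CHRM1-CHO cells (human M1), calcium fluorescence followed every second to detect agonism.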
Assay [15] has as its target Beta-2 adrenergic receptor (Homo sapiens) (UniProt P07550). As to the kind of experiment: Adrenergic beta2 receptor (ADRB2) small molecule antagonists, cell-based qHTS assay (AID 1963592). Note: series mostly up to about 92 µM; nearly all actives have a fitted effect of over 50% in size. A digest of the protocol: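 Assay format: CHO-ADRB2 cells, 18-20hr seeding at 37C/5% CO2, then compound plus 1nM isoproterenol agonist mix for 0.5hr RT. Homogeneous time-resolved fluorescence cAMP detection after 1hr, expressed as 665/615 nm ratio.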

For assay [16], the target named is D(2) dopamine receptor (Homo sapiens) (UniProt P14416). Put plainly: Dopamine D2 receptor (DRD2) small molecule agonists, cell-based qHTS assay (AID 1963594). Note: nearly all actives have a fitted effect of over 35% in size. The gist of the method:
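cAMP accumulation in DRD2-HEK293 cells measured by HTRF after 1 h detection; compounds added 10 min before NKH477 (200nM […]) forskolin-analogue stimulation, 30 min at room temperature, with Ro20-1724 present at 0.1 mM final.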

Assay [17] has the same target. Put plainly: Dopamine D2 receptor (DRD2) small molecule antagonists, cell-based qHTS assay (AID 1963595; active = well fitted inhibition curve with a large enough effect in the signal ratio in the repeat runs, with a control signal flat; the % refers to the signal ratio; note: potency is the fitted concentration of half-maximal effect). The gist of the method:
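Antagonist mode in DRD2-HEK293 cells: after compound addition with 0.1 mM Ro20-1724, cells received quinpirole (12 nM) and NKH477 (200 nM) for 30 min at room temperature; HTRF cAMP read after 1 h detection.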

The nature of assay [18]: cAMP Responsive Elements (CRE) small molecule agonists, cell-based qHTS assay (AID 1963590). The gist of the method: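 Quantitative HTS for CRE agonists: HEK 293T CRE-bla cells, overnight plating, 3 h compound incubation at 37 C/5% CO2, then 2 h room-temperature LiveBLAzer B/G FRET substrate loading.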
Assay [19] can be described thus: cAMP Responsive Elements (CRE) small molecule antagonists, cell-based qHTS assay (AID 1963591; active = well fitted inhibition curve with a large enough effect in the signal ratio in the repeat runs, not every such curve was filed as active; the % refers to the signal ratio). The gist of the method:
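Fluorescence intensity from cleaved LiveBLAzer B/G substrate (2 h, room temperature) quantified CRE-bla activity in HEK 293T cells exposed 3 h to compound with 0.25 uM final NKH477.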

Assay [20] is described as follows: p53 small molecule agonists, cell-based qHTS assay (AID 1963582; active = well fitted activation curve with a large enough effect in the signal ratio in the repeat runs, not every such curve was filed as active; the % refers to the signal ratio). The gist of the method:
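Beta-lactamase reporter cells (p53RE-bla) treated with compounds for 16 h at 37 C; FRET substrate, 2 h, room temperature; fluorescence intensity.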

D(2) dopamine receptor (Homo sapiens), sequence (P14416 whole entry, looked up): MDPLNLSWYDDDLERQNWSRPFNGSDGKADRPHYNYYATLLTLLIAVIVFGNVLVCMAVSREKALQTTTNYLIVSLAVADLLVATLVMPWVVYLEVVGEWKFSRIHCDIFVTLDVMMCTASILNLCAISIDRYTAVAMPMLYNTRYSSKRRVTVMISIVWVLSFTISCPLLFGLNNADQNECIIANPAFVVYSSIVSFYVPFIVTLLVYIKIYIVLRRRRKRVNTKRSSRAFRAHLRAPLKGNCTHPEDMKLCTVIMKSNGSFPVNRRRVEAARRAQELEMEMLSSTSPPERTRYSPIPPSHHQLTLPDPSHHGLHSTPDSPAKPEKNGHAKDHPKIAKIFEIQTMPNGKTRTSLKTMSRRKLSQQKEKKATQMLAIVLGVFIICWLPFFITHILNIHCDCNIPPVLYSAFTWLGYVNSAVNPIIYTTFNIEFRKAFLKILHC
KiSS-1 receptor (Homo sapiens), sequence (Q969F8 whole entry, looked up): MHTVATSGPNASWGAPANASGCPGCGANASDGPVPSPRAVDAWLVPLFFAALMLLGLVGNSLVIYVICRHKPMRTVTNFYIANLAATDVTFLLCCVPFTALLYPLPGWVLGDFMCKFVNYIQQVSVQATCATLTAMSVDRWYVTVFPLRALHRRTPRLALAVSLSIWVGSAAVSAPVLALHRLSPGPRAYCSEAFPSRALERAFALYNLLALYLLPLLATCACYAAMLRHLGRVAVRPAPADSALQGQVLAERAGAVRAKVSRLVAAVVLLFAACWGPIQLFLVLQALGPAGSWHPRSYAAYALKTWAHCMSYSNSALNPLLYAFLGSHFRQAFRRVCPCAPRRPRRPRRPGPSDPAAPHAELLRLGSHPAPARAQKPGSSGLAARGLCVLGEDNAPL
Beta-2 adrenergic receptor (Homo sapiens), sequence (P07550 whole entry, looked up): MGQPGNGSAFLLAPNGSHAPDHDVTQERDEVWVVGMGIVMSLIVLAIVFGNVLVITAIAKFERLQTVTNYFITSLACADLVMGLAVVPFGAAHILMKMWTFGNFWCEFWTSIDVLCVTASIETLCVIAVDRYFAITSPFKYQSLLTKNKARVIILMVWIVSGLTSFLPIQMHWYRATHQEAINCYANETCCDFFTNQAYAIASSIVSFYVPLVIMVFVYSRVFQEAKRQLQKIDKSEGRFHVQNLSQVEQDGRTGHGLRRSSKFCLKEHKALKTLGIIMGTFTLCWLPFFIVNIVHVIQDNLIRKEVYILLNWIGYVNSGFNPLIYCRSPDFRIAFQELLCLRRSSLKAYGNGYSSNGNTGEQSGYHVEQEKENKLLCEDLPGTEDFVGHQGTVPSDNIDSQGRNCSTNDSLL
Gonadotropin-releasing hormone receptor (Homo sapiens), sequence (P30968 whole entry, looked up): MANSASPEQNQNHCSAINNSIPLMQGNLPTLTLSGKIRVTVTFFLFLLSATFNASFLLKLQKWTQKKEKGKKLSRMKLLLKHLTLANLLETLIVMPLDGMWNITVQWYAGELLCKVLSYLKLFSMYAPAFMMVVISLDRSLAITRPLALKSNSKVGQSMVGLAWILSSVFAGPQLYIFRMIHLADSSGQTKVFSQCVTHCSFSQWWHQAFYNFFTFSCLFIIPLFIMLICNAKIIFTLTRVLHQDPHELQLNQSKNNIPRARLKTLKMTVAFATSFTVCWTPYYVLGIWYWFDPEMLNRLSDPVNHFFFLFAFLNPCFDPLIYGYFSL
Muscarinic acetylcholine receptor M1 (Homo sapiens), sequence (P11229 whole entry, looked up): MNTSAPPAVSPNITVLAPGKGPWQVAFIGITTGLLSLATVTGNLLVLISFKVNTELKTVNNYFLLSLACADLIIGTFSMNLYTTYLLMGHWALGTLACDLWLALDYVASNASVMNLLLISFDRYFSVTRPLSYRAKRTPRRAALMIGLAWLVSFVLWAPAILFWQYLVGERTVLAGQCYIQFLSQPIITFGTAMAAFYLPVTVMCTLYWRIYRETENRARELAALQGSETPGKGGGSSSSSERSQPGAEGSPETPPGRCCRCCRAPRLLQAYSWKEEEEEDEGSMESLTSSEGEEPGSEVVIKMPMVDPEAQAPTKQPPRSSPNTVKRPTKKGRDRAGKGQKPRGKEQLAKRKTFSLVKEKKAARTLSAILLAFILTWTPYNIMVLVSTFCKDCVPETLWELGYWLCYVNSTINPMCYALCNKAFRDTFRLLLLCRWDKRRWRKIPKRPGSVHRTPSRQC
5-hydroxytryptamine receptor 2A (Homo sapiens), sequence (P28223 whole entry, looked up): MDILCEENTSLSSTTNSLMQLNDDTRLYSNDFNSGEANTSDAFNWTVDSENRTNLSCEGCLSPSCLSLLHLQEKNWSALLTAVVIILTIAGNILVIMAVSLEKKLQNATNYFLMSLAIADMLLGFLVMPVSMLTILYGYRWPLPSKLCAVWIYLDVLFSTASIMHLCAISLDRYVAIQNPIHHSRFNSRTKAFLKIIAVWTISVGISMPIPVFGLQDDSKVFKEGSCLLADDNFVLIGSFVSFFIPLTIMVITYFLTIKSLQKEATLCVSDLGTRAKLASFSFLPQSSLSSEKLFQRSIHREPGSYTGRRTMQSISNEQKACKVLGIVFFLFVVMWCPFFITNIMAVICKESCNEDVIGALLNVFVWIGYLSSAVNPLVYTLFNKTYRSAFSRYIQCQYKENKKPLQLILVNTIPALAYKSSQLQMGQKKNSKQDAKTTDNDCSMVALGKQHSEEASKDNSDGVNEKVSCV

With `N#Cc1c(Cl)c(Cl)c(Cl)c(C#N)c1Cl`, the Potency was 2.68 µM (active) and 2.73 µM (active) in assay [1]; 950 nM (active) and 969 nM (active) in assay [2]; 25.2 µM (active) and 18.2 µM (active) in assay [8]; 18.2 µM (active) in assay [10]; 15.1 µM (active) and 4.86 µM (active) in [17]. Also, the Potency result in assay [3], in [4], in assay [5], in assay [6], in assay [7] and in assay [9] was “inactive” each time. In addition, the Potency entry in assay [11], in assay [12], in [13], in assay [14], in [15] and in [16] was “inactive” in each case.

Take `O=C(O)c1ccc(=O)[nH]c1`: the Potency entry in assay [1], in assay [2], in assay [3], in assay [4], in [5] and in assay [6] was “inactive” each time. Also, the Potency result in assay [7], in assay [8], in assay [9], in [10], in [12] and in assay [13] was “inactive” throughout. Also, the Potency entry in assay [14], in assay [18], in assay [19], in assay [15], in assay [16] and in assay [17] was “inactive” each time.

With `CCCCCCCCCCCCCC[P+](CCCCCC)(CCCCCC)CCCCCC`, the Potency in assay [1] was 7.73 µM (active) and 19.5 µM (active) and inactive; in assay [8] it was 14.5 µM (active) and 20.6 µM (active) and inactive; in [9], 16.3 µM (active) and 20.6 µM (active) and inactive; in assay [10], 7.29 µM (active) and 18.4 µM (active); in [17], 12.2 µM (active) and 21.9 µM (active) and inactive. Also, the Potency entry in [2], in [3], in assay [4], in assay [5], in assay [6] and in assay [7] was “inactive” throughout. Moreover, the Potency entry in assay [11], in [12], in [13], in assay [14], in assay [15] and in assay [16] was “inactive” each time.

`O=c1[nH]c2ccccc2c(=O)o1`: the Potency result in assay [1], in [2], in assay [3], in assay [4], in [5] and in assay [6] was “inactive” in each case. Moreover, the Potency result in assay [7], in assay [8], in assay [9], in assay [20], in [11] and in [12] was “inactive” throughout. Moreover, the Potency entry in [13], in assay [14], in [18], in [19], in assay [15] and in assay [16] was “inactive” throughout. Further, in [17], the Potency entry is “inactive”.

For `Cl/C=C\CCl`, the Potency result in assay [1], in assay [2], in [3], in assay [4], in [5] and in assay [6] was “inactive” in each case. Also, the Potency entry in [7], in assay [8], in assay [9], in [10], in assay [11] and in [12] was “inactive” throughout. Also, the Potency entry in [13], in [14], in assay [19], in assay [15], in assay [16] and in [17] was “inactive” each time.

`CCOC(=O)C(C)OC(=O)c1cc(Oc2ccc(C(F)(F)F)cc2Cl)ccc1[N+](=O)[O-]` (configuration not stated): the Potency entry in assay [1], in [2], in [3], in [4], in assay [5] and in assay [6] was “inactive” each time. Moreover, the Potency entry in [7], in assay [8], in [9], in assay [10], in [11] and in assay [12] was “inactive” each time. Also, the Potency entry in [13], in assay [14], in assay [18], in assay [19], in assay [15] and in [16] was “inactive” each time. Moreover, the Potency entry in assay [17] is “inactive”.

With `Nc1ccc(-c2ccc(N)c(Cl)c2)cc1Cl`, the Potency entry in [1], in assay [2], in [3], in assay [4], in [5] and in assay [6] was “inactive” each time. The Potency entry in assay [7], in [8], in assay [9], in assay [10], in assay [12] and in assay [13] was “inactive” in each case. Also, the Potency entry in assay [14], in assay [18], in [19], in assay [15], in assay [16] and in assay [17] was “inactive” each time. Also, the Potency in assay [11] is 21.2 µM (active) and 17.5 µM (active) and 29.8 µM (active).
